# According to the supplement of paper PMC9694430:
# Legend:
# Assay in all cases: thermal shift delta Tm vs DMSO control; higher = stronger stabilization (binding)
# Settings in all cases: 12.5 µM; protein concentration 2 µM
# [1] = test system: LOC_OS02G45750-cb003
# Procedure, shortened: (§1)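 Thermal shift values come from differential scanning fluorimetry on purified rice kinase domains made in E. coli, with melting temperatures obtained from Boltzmann fits. Samples of 19.5 μl held 2 μM kinase, 100 mM potassium phosphate pH 7.5, 150 mM NaCl, 10% glycerol, 5 × SYPRO Orange and compound in DMSO, and were heated from 25°C to 95°C at 0.05°C/s. Each shift is a triplicate mean relative to the DMSO-only protein sample.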
# [2] = test system: LOC_OS02G54510-cb004
# Procedure, shortened: as §1
# [3] = test system: LOC_OS03G04050-cb001
# Procedure, shortened: as §1
# [4] = test system: LOC_OS03G12390-cb001
# Procedure, shortened: as §1
# [5] = test system: LOC_OS03G27990-cb004
# Procedure, shortened: as §1
# [6] = test system: LOC_OS03G50450-cb001
# Procedure, shortened: as §1
# [7] = test system: LOC_OS03G50810-cb003
# Procedure, shortened: as §1
# [8] = test system: LOC_OS04G35114-cb001
# Procedure, shortened: as §1
# [9] = test system: T1, LOC_OS04G38480-cb003
# T1 sequence (whole entry): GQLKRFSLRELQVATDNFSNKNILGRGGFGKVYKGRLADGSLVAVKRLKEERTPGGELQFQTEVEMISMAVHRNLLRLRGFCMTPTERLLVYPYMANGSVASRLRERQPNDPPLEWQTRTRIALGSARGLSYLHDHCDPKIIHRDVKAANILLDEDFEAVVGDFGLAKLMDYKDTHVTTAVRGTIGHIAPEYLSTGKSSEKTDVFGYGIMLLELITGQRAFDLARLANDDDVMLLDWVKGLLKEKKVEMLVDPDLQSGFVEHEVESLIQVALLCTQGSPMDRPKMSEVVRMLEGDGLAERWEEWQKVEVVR
# Procedure, shortened: as §1
# [10] = test system: T2, LOC_OS04G41100-cb001
# T2 sequence (whole entry): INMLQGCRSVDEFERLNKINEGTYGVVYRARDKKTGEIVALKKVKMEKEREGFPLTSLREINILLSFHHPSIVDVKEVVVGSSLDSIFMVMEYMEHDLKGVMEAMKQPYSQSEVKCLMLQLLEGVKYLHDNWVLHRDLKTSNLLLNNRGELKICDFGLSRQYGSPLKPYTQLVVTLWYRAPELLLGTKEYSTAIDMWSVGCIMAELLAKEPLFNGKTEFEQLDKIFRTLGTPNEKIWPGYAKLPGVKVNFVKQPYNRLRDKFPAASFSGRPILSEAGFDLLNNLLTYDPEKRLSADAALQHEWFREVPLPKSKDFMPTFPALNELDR
# Procedure, shortened: as §1
# [11] = test system: LOC_OS04G57630-cb004
# Procedure, shortened: as §1
# [12] = test system: LOC_OS05G07850-cb002
# Procedure, shortened: as §1
# [13] = test system: LOC_OS05G16824-cb004
# Procedure, shortened: as §1
# [14] = test system: LOC_OS05G28520-cb001
# Procedure, shortened: as §1
# [15] = test system: LOC_OS05G30820-cb001
# Procedure, shortened: as §1
# [16] = test system: LOC_OS05G43570-cb004
# Procedure, shortened: as §1
# [17] = test system: LOC_OS06G16330-cb003
# LOC_OS06G16330-cb003, sequence (as listed by the source): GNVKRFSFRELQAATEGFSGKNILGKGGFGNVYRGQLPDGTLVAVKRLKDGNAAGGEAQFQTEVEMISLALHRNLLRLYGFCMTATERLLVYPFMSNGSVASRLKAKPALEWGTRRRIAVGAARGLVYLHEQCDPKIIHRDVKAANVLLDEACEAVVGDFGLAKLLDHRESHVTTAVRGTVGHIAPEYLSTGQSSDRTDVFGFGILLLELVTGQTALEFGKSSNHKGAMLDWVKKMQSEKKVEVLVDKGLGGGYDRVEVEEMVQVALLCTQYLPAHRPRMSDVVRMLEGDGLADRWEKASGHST
# Procedure, shortened: as §1
# [18] = test system: T3, LOC_OS06G22820-cb001
# T3 sequence (whole entry): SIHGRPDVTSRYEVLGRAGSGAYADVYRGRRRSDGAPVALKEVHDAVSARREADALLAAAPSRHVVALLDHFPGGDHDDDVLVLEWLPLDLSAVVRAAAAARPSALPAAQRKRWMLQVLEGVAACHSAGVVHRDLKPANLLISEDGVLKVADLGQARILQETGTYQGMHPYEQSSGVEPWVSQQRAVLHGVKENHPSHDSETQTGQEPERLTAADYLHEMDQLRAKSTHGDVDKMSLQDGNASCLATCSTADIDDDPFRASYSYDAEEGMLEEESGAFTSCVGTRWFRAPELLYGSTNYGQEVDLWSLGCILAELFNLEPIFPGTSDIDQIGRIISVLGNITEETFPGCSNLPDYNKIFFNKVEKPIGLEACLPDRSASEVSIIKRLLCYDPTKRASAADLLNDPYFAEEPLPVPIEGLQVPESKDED
# Procedure, shortened: as §1
# [19] = test system: LOC_OS07G06570-cb004
# Procedure, shortened: as §1
# [20] = test system: LOC_OS07G07230-cb001
# Procedure, shortened: as §1
# 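Note: purified Escherichia coli-expressed rice kinase domain construct.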
Compound,thermal shift delta Tm [1] [°C],thermal shift delta Tm [2] [°C],thermal shift delta Tm [3] [°C],thermal shift delta Tm [4] [°C],thermal shift delta Tm [5] [°C],thermal shift delta Tm [6] [°C],thermal shift delta Tm [7] [°C],thermal shift delta Tm [8] [°C],thermal shift delta Tm [9] [°C],thermal shift delta Tm [10] [°C],thermal shift delta Tm [11] [°C],thermal shift delta Tm [12] [°C],thermal shift delta Tm [13] [°C],thermal shift delta Tm [14] [°C],thermal shift delta Tm [15] [°C],thermal shift delta Tm [16] [°C],thermal shift delta Tm [17] [°C],thermal shift delta Tm [18] [°C],thermal shift delta Tm [19] [°C],thermal shift delta Tm [20] [°C]
O=C(O)CCC(=O)Nc1ccc(Br)cn1 [Bikinin],0.64,0.11,0.3,0.13,0.19,0.33,0.43,0.74,1.47,0.42,0.15,0.5,0.58,0.89,0.45,0.76,0.72,0.48,0.42,-0.18
CC(C)(C)c1cc(NC(=O)Nc2ccc(-c3cn4c(n3)sc3cc(OCCN5CCOCC5)ccc34)cc2)no1 [Quizartinib (AC220)],-0.83,0.02,-0.02,0.08,0.09,-0.11,0.82,0.41,0.67,0.81,0.97,1.54,-1.62,0.28,0.82,0.27,0,0.73,1.04,0.45
O=C1NC(=O)C(=Cc2ccc(-c3ccc(F)cc3)o2)S1 (stereo in doubt),0.93,0.18,0.6,0.59,0.53,0.23,0.29,1.05,0.83,0.69,0.48,1.37,-3.64,0.89,0.73,1.06,0.12,0.65,0.53,0.04
N#Cc1ccc2[nH]c(O)c(-c3ccc(CN4CCOCC4)cn3)c2c1,1.77,-0.01,0.4,2.43,0.48,0.53,1.1,1.83,-0.4,2.66,0.29,2.86,1.38,0.81,0.35,0.3,-0.35,0.74,1.19,0.07
C=CC(=O)Nc1cccc(Oc2nc(Nc3ccc(N4CCN(C)CC4)cc3OC)ncc2Cl)c1,0.22,0.42,0.85,5.06,1.09,0.52,2.04,0.9,-0.58,0.39,-0.7,8.75,-3.25,0.26,0.41,0.58,-0.17,0.37,0.31,0.24
O=C(Nc1ccccc1C(=O)NC1CCCCNC1=O)c1cc2ccccc2s1 (stereo not given),0.67,0.07,0.19,-0.24,0.15,0.22,0.43,0.94,1.47,0.17,0.09,0.55,-1.58,0.54,0.1,0.18,-0.39,0.25,1.21,0.41
c1ccc(-c2[nH]ncc2-c2ccnc3ccccc23)nc1,0.48,0.4,0.67,0.41,0.25,0.76,0.28,0.25,2.34,0.99,0.26,3.02,0.42,0.19,0.24,0.65,-2.93,0.08,0.81,0.53
C=C[C@@](C)(/C=C/c1ccc(O)cc1)CCC=C(C)C [Bakuchiol],-0.82,-0.05,0.71,-0.13,0.37,0.04,0.28,0.46,0.81,0.44,0.09,0.26,-1.27,0.19,0.04,0.47,-0.03,0.41,0.83,0.15
O=c1cc(N2CCOCC2)oc2c(-c3ccc4c(c3)OCCO4)csc12,0.67,-0.08,0.24,0.53,0.46,0.44,0.8,1.85,1.22,0.17,0.03,6,1.81,-0.12,0.24,0.13,0.18,0.4,1.45,0.63
Cc1ccc(NC(=O)c2ccc(CN3CC[C@H](N(C)C)C3)c(C(F)(F)F)c2)cc1Nc1nccc(-c2cncnc2)n1 [Bafetinib (INNO-406)],0.37,3.32,0.29,0.16,0.43,0.25,0.34,0.18,0.66,0.35,0.08,0.37,-2.81,1.08,0.77,0.5,-0.31,0.4,1.66,0.62
O=C1Nc2ccc(CN3C(=O)CSC3=O)cc2/C1=C/c1cc(CN2CCOCC2)c[nH]1,2.91,0.28,0.58,4.37,0.63,0.68,2,3.48,3.05,0.46,1.02,6.39,8.47,0.01,0.12,0.23,9.36,1.05,1.86,0.48
CCN(CC)CCNC(=O)c1c(C)[nH]c(/C=C2\C(=O)Nc3ccc(F)cc32)c1C [Sunitinib],0,0.62,0.04,7.93,7.62,3.43,7.56,11,3.55,0.46,4.01,8.4,12.1,2.16,0.86,0.55,8.31,0.22,0.72,0.24
O=C1NC(=O)C(c2ccccc2[N+](=O)[O-])=C1Nc1ccc(O)c(Cl)c1,1.34,0.07,0.14,2.25,0.15,-0.05,0.88,1.02,2.72,0.23,-0.28,4.16,-13.3,1.12,0.7,0.82,-0.2,0.75,2.88,0.07
NC1(Cc2ccc(Cl)cc2)CCN(c2ncnc3[nH]ccc23)CC1,0.79,0.26,0.46,1.47,0.26,0.97,0.62,0.68,0.64,0.33,0.12,2.2,0.61,0.49,0.66,0.72,0.73,0.61,0.47,-0.27
Cc1nc(NC(=O)N2CCC[C@H]2C(N)=O)sc1-c1ccnc(C(C)(C)C(F)(F)F)c1 [Alpelisib (BYL719)],-0.52,0.02,0.28,0.2,0.55,0.38,0.21,1.56,0.94,0.49,-0.02,7.19,-1.37,0.17,0.38,0.29,0.44,0.57,1.48,0.13
O=c1ccc2ccc(O)c(O)c2o1 [Daphnetin],1.1,0.54,0.75,-0.23,0.69,1.08,0.83,0.8,1.96,0.36,0.17,0.01,-3.57,0.77,0.79,0.83,0.25,0.83,1.31,-0.12
Cc1cc(Nc2cc(N3CCN(C)CC3)nc(/C=C/c3ccccc3)n2)n[nH]1,4.69,2.74,0.21,4.05,2.48,8.43,7.16,6.22,1.95,1.86,3.73,11.7,11.2,7.06,1.8,0.82,5.06,0.17,1.23,0.9
C[C@H](Nc1ncnc2[nH]cnc12)c1cc2ccc(F)cc2nc1-c1ccccn1,0.75,0.11,0.38,0.1,0.16,0.69,0.49,0.44,1.43,0.13,0.18,0.48,0.99,0.62,0.48,0.58,0.43,0.53,0.76,0.2
Cc1c(C(=O)Nc2ccc(Oc3ccnc4[nH]cc(-c5ccccc5)c34)c(F)c2)c(=O)n(-c2ccc(F)cc2)n1C,1.92,-0.32,0.37,1.39,0.47,0.52,1.79,5.04,3.56,1.06,0.42,14.4,1.37,0.13,0.63,0.25,6.4,0.86,1.05,-0.13
Cc1cc(Nc2ncnc3ccc(-c4ccc(CNCCS(C)(=O)=O)o4)cc23)ccc1Oc1ccn2ncnc2c1 [HER2-Inhibitor-1],2.59,0.24,0.79,0.49,0.37,0.76,1.21,4.39,1.57,0.72,2.09,6.61,2.73,1.2,0.57,0.41,3.81,0.78,1.57,0.55
CCCNC(=O)c1cn2ncnc(Nc3cc(C(=O)NC4CC4)ccc3C)c2c1C,0.71,0.18,0.45,-0.14,0.24,0.49,0.26,0.65,0.42,0.24,0.07,0.14,-4.13,0.31,0.52,0.2,-0.22,0.62,1.15,0.61
CCc1ccc(/C=C2/SC(=S)NC2=O)cc1,-0.48,0.83,1.24,1.18,0.83,0.26,0.48,1.2,1.19,0.36,0.22,2.65,-3.64,1.2,0.82,1,0.48,1.04,1.65,0.27
C[C@@H]1CN(C(=O)c2ccc(NC(=O)c3cc(O[C@H](C)c4c(Cl)ccc(F)c4Cl)c(N)nn3)cc2)C[C@H](C)N1 [Ensartinib (X-396)],6.54,3.48,-0.25,2.86,0.07,0.15,5,8.12,5.86,0.2,4.75,7.81,5.94,0.56,0.45,0.3,13.8,0.22,0.36,0.35
CCC(=O)Nc1cccc(Oc2nc(Nc3ccc(N4CCN(C)CC4)cc3OC)ncc2Cl)c1,1.13,-0.03,0.41,2.35,0.56,0.69,1.06,0.8,1.83,0.39,0.17,5.91,-0.12,0.72,0.41,0.44,0.62,0.4,0.81,0.4
C=CC(=O)N1CCC[C@@H](n2nc(-c3ccc(Oc4ccccc4)cc3)c3c(N)ncnc32)C1,1.46,1.25,0.88,0.1,0.51,1.39,1.07,3.03,1.2,0.37,1,6.56,1.31,-0.3,0.44,0.27,1.99,0.54,0.5,0.64
